Test [1] deals with human Androgen Receptor (AR), AR (gene 367) (UniProt P10275). The test is described as follows: NVS_NR_hAR: NovaScreen (NVS) Nuclear Receptor Binding Assay for human Androgen Receptor (AR) (AID 2283332). In outline:
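LnCAP cell-free extract; radioligand displacement read by scintillation counting after 20 h. Primary screen single concentration 25 uM in duplicate, actives then run as concentration series; loss-of-signal fitted relative to DMSO baseline.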

The target in test [2] is bovine Estrogen Receptor (ER), ESR1 (gene 407238) (UniProt P49884). The test is described as follows: NVS_NR_bER: NovaScreen (NVS) Nuclear Receptor Binding Assay for bovine Estrogen Receptor (ER) (AID 2283345).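 Note: actives lower the bound radioligand count which means they displace the ER ligand.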 In short, it runs like this: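 Cell-free radioligand binding with receptor from bovine uterine membranes, read by scintillation counting 18 h after dosing. Loss of specific binding was scored against DMSO; primary screen at 25 uM in duplicate, actives then run as concentration series.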
Sequence of bovine Estrogen Receptor (ER), ESR1 (gene 407238) (P49884 whole entry, looked up): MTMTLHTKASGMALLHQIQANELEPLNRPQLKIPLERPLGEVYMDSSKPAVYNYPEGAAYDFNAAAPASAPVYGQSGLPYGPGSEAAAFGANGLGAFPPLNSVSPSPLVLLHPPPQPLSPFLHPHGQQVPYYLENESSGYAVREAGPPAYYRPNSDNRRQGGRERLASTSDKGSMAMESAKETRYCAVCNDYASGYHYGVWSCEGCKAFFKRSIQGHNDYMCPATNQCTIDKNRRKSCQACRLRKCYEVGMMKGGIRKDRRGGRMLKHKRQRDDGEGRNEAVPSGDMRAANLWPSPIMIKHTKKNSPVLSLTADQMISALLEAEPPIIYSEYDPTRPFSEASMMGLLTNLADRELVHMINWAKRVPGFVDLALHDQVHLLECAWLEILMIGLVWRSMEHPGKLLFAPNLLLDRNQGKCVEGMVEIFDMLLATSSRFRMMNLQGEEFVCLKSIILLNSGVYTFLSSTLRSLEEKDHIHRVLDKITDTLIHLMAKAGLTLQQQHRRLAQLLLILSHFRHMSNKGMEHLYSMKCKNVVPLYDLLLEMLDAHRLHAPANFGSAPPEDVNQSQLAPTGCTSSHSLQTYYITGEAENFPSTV

In test [3] the target is Estrogen receptor (Homo sapiens) (UniProt P03372). As to the kind of experiment: NVS_NR_hER: NovaScreen (NVS) Nuclear Receptor Binding Assay for human Estrogen Receptor (ER) (AID 2283348). In outline: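 MCF7-derived receptor extract, radiolabelled ligand, competitive displacement. Read: scintillation counts at 18 h. DMSO = negative control/baseline. Primary 25 uM duplicate; follow-up concentration–response.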
Sequence of Estrogen receptor (Homo sapiens) (P03372 whole entry, looked up): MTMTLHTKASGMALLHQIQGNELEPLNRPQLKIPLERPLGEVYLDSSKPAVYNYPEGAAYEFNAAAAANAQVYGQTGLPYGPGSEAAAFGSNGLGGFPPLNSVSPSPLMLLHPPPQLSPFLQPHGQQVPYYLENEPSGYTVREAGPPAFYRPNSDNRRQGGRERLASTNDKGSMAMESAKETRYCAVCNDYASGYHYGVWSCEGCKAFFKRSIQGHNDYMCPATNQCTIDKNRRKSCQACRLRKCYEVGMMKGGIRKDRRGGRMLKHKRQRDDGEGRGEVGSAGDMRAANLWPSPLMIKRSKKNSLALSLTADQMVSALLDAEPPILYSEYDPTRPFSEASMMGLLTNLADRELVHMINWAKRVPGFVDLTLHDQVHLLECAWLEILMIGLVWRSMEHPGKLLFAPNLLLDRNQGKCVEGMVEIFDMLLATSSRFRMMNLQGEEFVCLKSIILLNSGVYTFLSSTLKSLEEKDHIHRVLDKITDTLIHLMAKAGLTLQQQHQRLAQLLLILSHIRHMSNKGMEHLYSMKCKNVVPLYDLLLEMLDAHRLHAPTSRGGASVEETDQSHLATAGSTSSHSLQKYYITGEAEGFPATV

The structures appear in SMILES notation. Inconclusive results are not listed. Calls of active or inactive are those of the source. Rule for the calls: active = hit-call score of the fitted dose curve at least 0.9, where 1 is the maximum; inconclusive = response in the unintended direction; inactive = score below 0.9.

Sequence of human Androgen Receptor (AR), AR (gene 367) (P10275 whole entry, looked up): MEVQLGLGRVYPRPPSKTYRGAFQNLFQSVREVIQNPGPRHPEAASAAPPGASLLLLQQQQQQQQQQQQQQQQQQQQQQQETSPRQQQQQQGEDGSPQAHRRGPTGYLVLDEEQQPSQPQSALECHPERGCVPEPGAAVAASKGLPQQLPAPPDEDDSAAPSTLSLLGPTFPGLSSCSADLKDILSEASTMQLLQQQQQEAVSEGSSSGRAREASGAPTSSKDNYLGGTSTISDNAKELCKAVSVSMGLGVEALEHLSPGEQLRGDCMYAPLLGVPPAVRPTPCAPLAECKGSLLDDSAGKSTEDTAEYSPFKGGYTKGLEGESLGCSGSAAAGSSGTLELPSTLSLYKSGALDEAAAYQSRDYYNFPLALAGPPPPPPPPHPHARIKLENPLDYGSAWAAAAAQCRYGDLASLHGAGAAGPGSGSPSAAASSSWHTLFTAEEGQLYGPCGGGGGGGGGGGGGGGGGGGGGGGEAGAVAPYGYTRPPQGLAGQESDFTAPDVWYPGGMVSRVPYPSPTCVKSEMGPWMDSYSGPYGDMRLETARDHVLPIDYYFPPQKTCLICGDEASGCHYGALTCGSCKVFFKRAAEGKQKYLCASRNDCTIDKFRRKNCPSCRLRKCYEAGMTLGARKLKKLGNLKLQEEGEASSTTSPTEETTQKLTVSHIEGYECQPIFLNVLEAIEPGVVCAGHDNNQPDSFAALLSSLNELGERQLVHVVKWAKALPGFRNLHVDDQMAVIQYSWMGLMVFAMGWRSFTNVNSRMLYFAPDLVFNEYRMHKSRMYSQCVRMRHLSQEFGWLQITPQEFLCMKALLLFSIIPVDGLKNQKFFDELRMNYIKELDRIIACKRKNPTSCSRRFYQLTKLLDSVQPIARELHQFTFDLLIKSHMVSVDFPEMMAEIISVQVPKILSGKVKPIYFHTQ

Consider `Oc1c(Cl)cc(Cl)c(Cl)c1Cc1c(O)c(Cl)cc(Cl)c1Cl`, for which the AC50 in test [1] was 24 µM (active).
With `Cc1[nH]c(=O)c(C#N)cc1-c1ccncc1`, the compound was called inactive in test [2].
As to `CCCCCCCCCCCC(=O)OCC(O)CO` (stereo not given), the call in test [2] and in test [3] was inactive.
On to `CS(=O)(=O)OCCCCOS(C)(=O)=O`, for which the AC50 in test [3] is 0.875 µM (active).

As a reminder, the AC50 is the concentration at which the activity in the assay is half-maximal.

The values are drawn from PubChem BioAssay (EPA / NIEHS).
